# In the supplement of paper PMC8728848:
# Shown is part of a subset that was picked to be rich in the strongest signals.
# Assays:
# Experiment in all cases: glycan array binding signal (z-score within array); higher = stronger binding
# Conditions in all cases: glycan notation: IUPAC condensed, linker removed
# [1] = target: GlcNAc(b1-3)Gal(b1-4)GlcNAc(b1-3)Gal(b1-4)GlcNAc(b1-3)Gal(b1-4)GlcNAc(b1-2)Man(a1-3)[GlcNAc(b1-3)Gal(b1-4)GlcNAc(b1-3)Gal(b1-4)GlcNAc(b1-3)Gal(b1-4)GlcNAc(b1-2)Man(a1-6)]Man(b1-4)GlcNAc(b1-4)GlcNAc
# Procedure, shortened: (§1)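 Columns mapping to the same glycan were averaged after glycan names were converted to IUPAC-condensed notation. The data come from 3228 arrays in the Consortium for Functional Glycomics database, limited to those with an available protein sequence. Binding is reported as a within-array Z-score averaged across arrays of one protein sequence and across linkers.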
# [2] = target: GlcNAc(b1-3)Gal(b1-4)GlcNAc(b1-3)Gal(b1-4)GlcNAc(b1-3)Gal(b1-4)GlcNAc(b1-2)[GlcNAc(b1-3)Gal(b1-4)GlcNAc(b1-3)Gal(b1-4)GlcNAc(b1-3)Gal(b1-4)GlcNAc(b1-6)]Man(a1-6)[GlcNAc(b1-3)Gal(b1-4)GlcNAc(b1-3)Gal(b1-4)GlcNAc(b1-3)Gal(b1-4)GlcNAc(b1-2)Man(a1-3)]Man(b1-4)GlcNAc(b1-4)[Fuc(a1-6)]GlcNAc
# Procedure, shortened: as §1
# [3] = target: GlcNAc(b1-3)Gal(b1-4)GlcNAc(b1-3)Gal(b1-4)GlcNAc(b1-3)Gal(b1-4)GlcNAc(b1-3)Gal(b1-4)GlcNAc(b1-2)Man(a1-3)[GlcNAc(b1-3)Gal(b1-4)GlcNAc(b1-3)Gal(b1-4)GlcNAc(b1-3)Gal(b1-4)GlcNAc(b1-3)Gal(b1-4)GlcNAc(b1-2)Man(a1-6)]Man(b1-4)GlcNAc(b1-4)GlcNAc
# Procedure, shortened: as §1
# [4] = target: GlcNAc(b1-3)Gal(b1-4)GlcNAc(b1-3)Gal(b1-4)GlcNAc(b1-3)GalNAc
# Procedure, shortened: as §1
# [5] = target: GlcNAc(b1-3)[GlcNAc(b1-6)]Gal(b1-4)GlcNAc
# Procedure, shortened: as §1
# GlcNAc(b1-4)GlcNAc = target: GlcNAc(b1-4)GlcNAc
# Procedure, shortened: as §1
# [6] = target: Man(a1-2)Man(a1-3)[Man(a1-2)Man(a1-6)]Man
# Procedure, shortened: as §1
# [7] = target: Man(a1-3)[Man(a1-6)]Man(b1-4)GlcNAc(b1-4)[Fuc(a1-6)]GlcNAc
# Procedure, shortened: as §1
# [8] = target: Neu5Ac(a2-3)Gal(b1-3)GalNAc6S
# Procedure, shortened: as §1
# [9] = target: Neu5Ac(a2-3)Gal(b1-3)]Neu5Ac(a2-3)Gal(b1-4)]GlcNAc
# Procedure, shortened: as §1
# [10] = target: Neu5Ac(a2-3)Gal(b1-4)GlcNAc(b1-3)Gal(b1-4)GlcNAc(b1-3)Gal(b1-4)GlcNAc(b1-2)Man(a1-3)[Neu5Ac(a2-3)Gal(b1-4)GlcNAc(b1-3)Gal(b1-4)GlcNAc(b1-3)Gal(b1-4)GlcNAc(b1-2)Man(a1-6)]GalNAc
# Procedure, shortened: as §1
# [11] = target: Neu5Ac(a2-3)Gal(b1-4)GlcNAc(b1-6)[Gal(b1-3)]GalNAc
# Procedure, shortened: as §1
# [12] = target: Neu5Ac(a2-3)Gal(b1-4)[Fuc(a1-3)]GlcNAc6S
# Procedure, shortened: as §1
# [13] = target: Neu5Ac(a2-3)[GalNAc(b1-4)]Gal(b1-4)Glc
# Procedure, shortened: as §1
# [14] = target: Neu5Ac(a2-6)Gal(b1-4)GlcNAc(b1-2)Man(a1-3)[GlcNAc(b1-4)][Neu5Ac(a2-6)Gal(b1-4)GlcNAc(b1-2)Man(a1-6)]Man(b1-4)GlcNAc(b1-4)GlcNAc
# Procedure, shortened: as §1
# [15] = target: Neu5Ac(a2-6)Gal(b1-4)GlcNAc(b1-2)Man(a1-6)Man(b1-4)GlcNAc(b1-4)GlcNAc
# Procedure, shortened: as §1
# [16] = target: Neu5Ac(a2-6)Gal(b1-4)GlcNAc(b1-3)Gal(b1-4)GlcNAc(b1-3)Gal(b1-4)GlcNAc(b1-2)Man(a1-3)[Neu5Ac(a2-6)Gal(b1-4)GlcNAc(b1-3)Gal(b1-4)GlcNAc(b1-3)Gal(b1-4)GlcNAc(b1-2)Man(a1-6)]GalNAc
# Procedure, shortened: as §1
# [17] = target: Neu5Ac(a2-6)Gal(b1-4)GlcNAc(b1-3)Gal(b1-4)GlcNAc(b1-3)[Neu5Ac(a2-6)Gal(b1-4)GlcNAc(b1-3)Gal(b1-4)GlcNAc(b1-6)]GalNAc
# Procedure, shortened: as §1
# [18] = target: Neu5Ac(a2-6)Gal(b1-4)GlcNAc(b1-3)Gal(b1-4)[Fuc(a1-3)]GlcNAc(b1-3)Gal(b1-4)[Fuc(a1-3)]GlcNAc
# Procedure, shortened: as §1
# Neu5Ac(a2-6)GalNAc = target: Neu5Ac(a2-6)GalNAc
# Procedure, shortened: as §1
# [19] = target: Neu5Ac(a2-8)Neu5Ac(a2-3)Gal(b1-4)GlcNAc
# Procedure, shortened: as §1
# [20] = target: Neu5Gc(a2-3)Gal(b1-4)GlcNAc
# Procedure, shortened: as §1
# Neu5Gc(a2-6)GalNAc = target: Neu5Gc(a2-6)GalNAc
# Procedure, shortened: as §1
binder,measurement,setting,value
MpAFP NterminalRI GFP (Marinomonas primoryensis) (protein) MSDNQFPFATLGNAIGFITKLDGSVTVQSIDGQERVLKLGDPIFFGETVLTGGSGSVTIAFVDGTDVVIGGDSIVEMTDEIYNTGDNEDLVADSSSEIDALQNAILAGDDPTLIQDAPAAGNTLADQQRVDVSIERNDNSAQAGFGVDTQSSLPTYGYDTDNGNGGQATEREYSAPSLSRTLNQSPLLEHHHHHH,glycan array binding signal (z-score),[1],6.83
same,glycan array binding signal (z-score),[2],2.6
same,glycan array binding signal (z-score),[3],0.255
same,glycan array binding signal (z-score),[4],-0.344
same,glycan array binding signal (z-score),[5],-0.441
same,glycan array binding signal (z-score),GlcNAc(b1-4)GlcNAc,4.84
same,glycan array binding signal (z-score),[6],2.93
same,glycan array binding signal (z-score),[7],-0.195
same,glycan array binding signal (z-score),[8],-0.078
same,glycan array binding signal (z-score),[9],-0.531
same,glycan array binding signal (z-score),[10],2.98
same,glycan array binding signal (z-score),[11],3.31
same,glycan array binding signal (z-score),[12],-0.574
same,glycan array binding signal (z-score),[13],-0.63
same,glycan array binding signal (z-score),[14],-0.202
same,glycan array binding signal (z-score),[15],-0.385
same,glycan array binding signal (z-score),[16],1.24
same,glycan array binding signal (z-score),[17],-0.027
same,glycan array binding signal (z-score),[18],-0.212
same,glycan array binding signal (z-score),Neu5Ac(a2-6)GalNAc,-0.388
same,glycan array binding signal (z-score),[19],-0.655
same,glycan array binding signal (z-score),[20],-0.632
same,glycan array binding signal (z-score),Neu5Gc(a2-6)GalNAc,3.75
